Gal4-VP16 FLuc – counter-screen for ROR gamma inhibitors: Gal4-VP16 reporter; Drosophila S2 Gal4-VP16 UAS-luciferase, luminescence, 20 h; Potency, µM (highest dose often 53.6 µM), inactives show at the highest dose activity, negative = inhibition, most hits filed as inhibitors; 3.5% of 310,000 active; AID 2546;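 further: Gal4-VP16 expression switched on by copper sulfate through the metallothionein promoter; nearly all actives have a fitted effect of over 50% in size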
DT40 TDP1 CPT – growth inhibition of DT40 Tdp1-/-;hTDP1 cells with camptothecin (screen for TDP1 inhibitors); chicken DT40 Tdp1-/-;hTDP1 cells + 20 nM CPT, ATP luminescence, 48 h; 12% of 420,000 active; Potency, µM (doses to about 46.2 µM), inactives show top-dose activity change, negative = growth inhibition, most hits filed as inhibitors; AID 686979; further: nearly all actives have a fitted effect of over 55% in size
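Cell growth measured by CellTiter-Glo luminescence after a minimum 48 h, 37 C compound exposure with 20 nM CPT in Tdp1-knockout DT40 cells stably expressing hTDP1, seeded 400/well; qHTS titration format.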
TDP1 cell noCPT – qHTS for Inhibitors of human tyrosyl-DNA phosphodiesterase 1 (TDP1): qHTS in cells in absence of CPT; DT40 Tdp1-/- hTDP1 cells, no CPT, ATP luminescence, 48 h; Potency, µM (highest dose often 46.2 µM), inactives show at the highest dose activity change, negative = growth inhibition, usual class: inhibitors; 15% of 420,000 active; AID 686978, 2013; further: nearly all actives have a fitted effect of over 55% in size
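Luminescent ATP content (CellTiter-Glo) served as the growth readout. Knockout chicken DT40 cells expressing human TDP1 were exposed to compounds without camptothecin for a minimum 48 hr at 37 °C.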
ALOX12 inh – inhibitors of human 12S-lipoxygenase ALOX12 | P18054 | purified 12hLO, xylenol orange hydroperoxide absorbance | Potency, µM (doses to about 108 µM), without a hit: at the highest dose activity change, negative = inhibition, actives largely listed as inhibitors | 1.1% of 580,000 active
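Purified human 12hLO (150 nM final) in 25 mM Hepes, 0.01% Triton X-100, pH 7.0 was preincubated 15 min at room temperature with compound. Then 40 uM arachidonic acid was added, 30 min. Hydroperoxide was read by Fe-XO absorbance ratio 573/405 nm.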
RORg inh – inhibitors of mouse ROR gamma transcriptional activity. P51450. Drosophila S2 Gal4-RORgamma UAS-luciferase reporter, 20 h. Potency, µM (top dose mostly 53.6 µM), without a hit: at the highest dose activity change, negative = inhibition, hits mostly inhibitors. 5.4% of 310,000 active. AID 2551; further: nearly all actives have a fitted effect of over 60% in size
Target sequence (P51450 whole entry, looked up, the tested form may be a part): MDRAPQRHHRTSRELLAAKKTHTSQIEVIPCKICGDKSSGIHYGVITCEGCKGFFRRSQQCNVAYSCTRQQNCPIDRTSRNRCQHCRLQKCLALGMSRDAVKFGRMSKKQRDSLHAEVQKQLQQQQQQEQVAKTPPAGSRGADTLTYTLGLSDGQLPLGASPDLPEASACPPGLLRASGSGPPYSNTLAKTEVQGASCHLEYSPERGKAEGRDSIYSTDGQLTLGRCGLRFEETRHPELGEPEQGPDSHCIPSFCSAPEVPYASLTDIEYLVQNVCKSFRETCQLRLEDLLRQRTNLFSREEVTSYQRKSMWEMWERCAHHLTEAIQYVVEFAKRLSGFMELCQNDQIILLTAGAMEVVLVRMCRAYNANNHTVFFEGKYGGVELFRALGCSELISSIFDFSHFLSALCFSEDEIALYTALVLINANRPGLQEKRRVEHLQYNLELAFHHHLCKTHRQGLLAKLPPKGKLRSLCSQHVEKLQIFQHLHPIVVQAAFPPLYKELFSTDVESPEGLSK
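Luciferase reporter read in Schneider cells carrying Gal4-RORγ (mouse) and UAS-Photinus luciferase; cells given compound 1 h before 700 uM copper sulfate induction, then incubated 20 h at ambient temperature.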
ELG1 repair inh – blocks ELG1-dependent DNA repair in HEK293T cells; HEK293T ELG1-luciferase reporter, luminescence, 16 h; DNA damage induced by 5-fluorouridine; Potency, µM (titrated, usually from 46.1 µM), without a hit: at the highest dose activity change, negative = inhibition, most hits filed as inhibitors; 2.3% of 330,000 active; further: nearly all actives have a fitted effect of over 55% in size
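5-Fluorouridine DNA damage + compound/DMSO, 2,000 cells/well, 16 h, 37 °C/5% CO2. ONE-Glo, 30 min RT, luminescence. Readout = decrease in reporter signal.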
An asterisk follows results filed as active; ? = inconclusive; . = no result given; [ ] = another dose, or the depositor's remark. The list is not random: actives were taken first. Their share in the collection is about 15%. The call rests on the fitted dose curve; in most records, active means well fitted curve in the direction sought with a large enough effect; inconclusive means small, poorly fitted or top-dose-only effect, or another doubt; inactive means no such curve, though single readings can be large; an effect the other way counts as inactive or inconclusive. On the % scale 0 is the no-effect control and ±100 the full control effect; potency means the concentration at half of the fitted maximal effect.

SMILES	Gal4-VP16 FLuc	DT40 TDP1 CPT	TDP1 cell noCPT	ALOX12 inh	RORg inh	ELG1 repair inh
Cc1ccc(NC(=O)CSc2ccc(-c3ccccn3)nn2)cc1F	5%	16µM*	12µM*	13%	-33%	?
OC[C@@H]1CN(Cc2ccccc2)C[C@H](n2cnc3c(NC4CC4)ncnc32)O1	.	-14%	-28%	-20%	.	.
Cc1ccc(C)c2sc(NC(=O)c3ccc(S(=O)(=O)N4CCC(C)CC4)cc3)nc12	.	?	16µM*	-16%	.	.
COC(=O)/C(C#N)=C\c1cc(OC)c(OC)cc1Br	.	.	.	-24%	.	.
COc1ccc(/C=C/C(=O)N2CCCc3ccccc32)cc1	?	26µM*	23µM*	2%	?	?
CCN(CC)C(=O)C1CCN(Cc2cccc(OCc3ccccc3)c2)CC1	0%	-22%	?	?	1%[10 µM]	?
O=C(CCCn1c(=O)oc2ccccc21)Nc1cccc(-c2nnc3n2CCCCC3)c1	.	.	.	-24%	.	.
CNCC(=O)N1CCc2ncnc(N3CCSCC3)c2CC1	.	.	.	31%	.	.
Cc1noc(C)c1S(=O)(=O)N1CCCC(Cc2nncn2C)C1 (configuration not stated)	.	.	.	18%	.	.
Cc1cc(C(=O)Nc2ccc([C@H]3OCC(=O)N(Cc4nccn4C)[C@@H]3CO)cc2)n(C)n1	.	.	.	20%	.	.
Cc1ccc(CNc2oc(COc3ccccc3F)nc2C#N)cc1	.	.	.	0%	.	.
CCn1cc(C(=O)N2CCCCCCNC(=O)CC2)cn1	.	.	.	1%	.	.
CCCN1CCC(N2C[C@@H](CO)[C@H](c3nc(COC)no3)C2)CC1	.	.	.	29%	.	.
Cc1ccc(-n2cc(C(C)(C)C)[nH]c2=S)cc1	6.3µM*	?	?	-4%	2.2µM*	?
CNCc1ccccc1Sc1cc(O)ccc1O	?	1.8µM*	3.7µM*	?	16µM*	4%
CCCNc1cc(N2CCC(CCC(=O)Nc3cc(C)ccc3OC)CC2)ncn1	.	.	.	27%	.	.
CCOc1cc(=O)n2c(c1C(=O)NCc1ccccc1Cl)CCCC2	.	.	.	23%	.	.
COC(=O)C1=C(C)N(C)C(=O)NC1c1ccccc1OC(F)F (configuration not stated)	.	.	.	40%	.	.
COc1ccc2cc(-c3cc(C(=O)OCC(=O)Nc4c(C)n(C)n(-c5ccccc5)c4=O)c4ccccc4n3)ccc2c1	?	13µM*	10µM*	?	7.1µM*	?
CN1CCN(CCCOc2ccc(-c3ccccc3)cc2)CC1	-7%	?	16µM*	?	2%	?
Cc1ccc(C)c(N2CCN(C(=O)c3ccc(CS(=O)(=O)c4ccc(Br)cc4)o3)CC2)c1	.	?	?	-18%	.	.
CCC(CO)Oc1cc(NCc2ccccc2F)c2ncn(C(C)C)c2c1 (configuration not stated)	.	21µM*	16µM*	4%	.	?
COc1ccccc1C(=O)NC[C@H]1COCc2nc3cc(C)ccc3n21	.	.	.	7%[176 µM]	.	.
COc1ccccc1-c1cc(C(=O)NCCc2ccccc2)no1	?	13µM*	15µM*	-17%	28%	?
C[N+]1(C)CCC(=C2c3ccccc3CC(=O)c3sccc32)CC1	-3%	26µM*	?	?	39%	?
SMILES	Gal4-VP16 FLuc	DT40 TDP1 CPT	TDP1 cell noCPT	ALOX12 inh	RORg inh	ELG1 repair inh
COc1ccc(CCc2nc3nccc(-c4ccsc4)n3n2)cc1OC	.	.	.	50%	.	.
COCCn1nnnc1CN(CCc1ccccc1)Cc1cc2ccc(C)cc2[nH]c1=O	5%	?	26µM*	7%	-7%	?
Cc1ccc([C@@H]2[C@@H]3C(=O)N(c4ccccc4)C(=O)[C@@H]3[C@]3(C)C(=O)N(Cc4ccc(-c5ccccc5)cc4)CC(=O)N23)o1	0%	18µM*	?	?	41%	7%
COc1ccccc1N1CCN(C(=O)c2ccc3[nH]c4c(c3c2)CC(C)CC4)CC1 (configuration not stated)	-3%	16µM*	?	0%	?	?
O=C(NC(=S)Nc1ccc(Br)c(Cl)c1)C1CC1	7.9µM*	-24%	-19%	?	4.5µM*	15%
COCCNc1nc(Oc2cccc(NC(C)=O)c2)c2sc(-c3ccccc3)cc2n1	.	?	?	-24%	.	.
COc1cc2c(cc1OC)CN(C(=O)c1ccc(Cl)c(S(=O)(=O)N3CCCC3)c1)CC2	.	23µM*	?	39%	.	?
CC(=O)N1/C(=C/c2ccc(N(C)C)cc2)C(=O)c2ccccc21	?	0.52µM*	0.46µM*	-16%	?	?
CCOC(=O)c1sc(=S)[nH]c1C	.	-4%	?	?	.	.
CC(C)OCCCn1c(SCC(N)=O)nc2c(sc3ccccc32)c1=O	.	21µM*	?	-13%	.	.
COC(=O)[C@@]12C[C@@H](CC(=O)NCc3ccc(OC)c(OC)c3)C(=O)N(Cc3ccccc3)C1=CCC(C)(C)C2	.	18µM*	?	-28%	.	.
Cc1onc(-c2ccccc2)c1C(=O)N1CCN(S(=O)(=O)c2ccc(Cl)cc2)CC1	5%	-22%	-26%	?	11%	-6%
Cc1nn(C)c(C)c1CCC(=O)N1CCN(C(=O)N2CC3CC(C2)[C@H]2CCCC(=O)N2C3)CC1 (some centres not stated)	.	.	.	58%	.	.
COC(=O)c1c(SCC(=O)Nc2ccccc2C(F)(F)F)[nH]c2ccc(Cl)cc2c1=O	.	21µM*	29µM*	?	.	.
CC1CCc2noc(NC(=O)c3ccc(F)cc3)c2C1 (configuration not stated)	.	.	.	6%	.	.
CN1CCC(N2CCC[C@@H](O)[C@H](NC(=O)c3ccc(OCc4ccccc4)cc3)C2)CC1	.	.	.	-6%	.	.
Cc1cc(Cl)ccc1OCC(=O)NNC(=O)c1ccco1	-8%	-6%	-6%	430%	-4%	?
CCc1ccc(-c2csc(/C(C#N)=C/Nc3ccccc3CC)n2)cc1	.	.	.	-40%	.	.
O=C(CSc1ccc(-c2cccnc2)nn1)c1ccc([N+](=O)[O-])cc1	1%	-17%	?	-9%	1%	-7%
Cc1cccc(NC(=O)CC2C(=O)OCCN2Cc2ccccc2)c1 (configuration not stated)	.	-24%	-26%	-26%	.	.

Screening results (PubChem)
